According to PubChem BioAssay AID1220 (Sanford-Burnham Center for Chemical Genomics, 2008):
Among all 190,000 compounds or so, about 1,300 (0.68%) were called active. For the sample, actives were picked, then their nearest neighbours and some compounds at random. Unmarked numbers belong to inactive results. No stated cut-off is given here; in the data, active means inhibition above about 50%; inactive means the rest.

Target: Mannose-6-phosphate isomerase (Homo sapiens) (UniProt P34949)
Test: MPI inhibition at elevated mannose 6-phosphate – biochemical, fluorescence intensity, high mannose 6-phosphate, primary screen (AID 1220)
Conditions: recombinant PMI enzyme, coupled fluorescence intensity; at 20 µM; active compounds read high

Chain of Mannose-6-phosphate isomerase (Homo sapiens) (P34949 whole entry, looked up): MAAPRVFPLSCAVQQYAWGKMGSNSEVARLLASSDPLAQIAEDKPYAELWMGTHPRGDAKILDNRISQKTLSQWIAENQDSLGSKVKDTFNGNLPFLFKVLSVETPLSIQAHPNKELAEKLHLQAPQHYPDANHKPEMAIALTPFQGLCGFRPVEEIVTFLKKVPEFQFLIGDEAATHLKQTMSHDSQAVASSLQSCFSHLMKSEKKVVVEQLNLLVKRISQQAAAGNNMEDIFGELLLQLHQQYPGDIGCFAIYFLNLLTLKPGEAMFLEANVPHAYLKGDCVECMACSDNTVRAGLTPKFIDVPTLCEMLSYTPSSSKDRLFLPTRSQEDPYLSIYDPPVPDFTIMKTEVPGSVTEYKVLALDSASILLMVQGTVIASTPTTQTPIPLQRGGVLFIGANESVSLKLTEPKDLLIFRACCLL

Structure (SMILES) | inhibition
Nc1nc(-c2ccc(-c3ccccc3)cc2)cs1 | -2.8%
Nc1c(O)ccc2c1C(=O)c1ccccc1C2=O | 5.1%
CCOC(=O)c1ccccc1N=N/C(C(C)=O)=C(/C)O | 3.4%
CCC(C)(C)n1nnnc1CN1CCC(NC(=O)c2ccc(Br)cc2)CC1 | 7%
N#CC1=C2SCN(Cc3ccco3)CN2C(=O)CC1c1c(F)cccc1Cl (centres undefined) | -26.5%
Cc1cc(C)c(S(=O)(=O)n2nc(C)c(Br)c2C)c(C)c1 | -6.9%
CCN1CCN(c2cc(C)c3cc(NC(=S)NCCCN4CCc5ccccc5C4)ccc3n2)CC1 | 27.2%
O=C(CCCCCn1c(=S)[nH]c2ccccc2c1=O)NCc1ccc2c(c1)OCO2 | -9.7%
Cc1ccc(Cl)cc1NC(=O)C1CCCN(S(=O)(=O)c2c(C)noc2C)C1 (centres undefined) | 50.2% (active)
c1cc2c3c(cccc3c1)C(N1CCCCC1)=N2 | 58.7% (active)
COC(=O)CCc1c(C)c(C(=O)c2ccc(F)cc2)c2ccccn12 | 6.2%
CCC(CO)NCc1ccc(OCC(=O)Nc2cccc(C(F)(F)F)c2)c(OC)c1 (centres undefined) | -1.3%
CCC(=O)N1c2ccccc2NC2=C(C(=O)CCC2)C1c1ccc(N(C)C)cc1 (centres undefined) | 16.3%
O=C1/C(=C\c2ccco2)SC(=S)N1c1ccccc1 | 51.3% (active)
CCn1c2ccccc2c2cc(NC(=O)CCCN3C(=O)CCC3=O)ccc21 | -9.6%
Cc1nn(-c2ccccc2)c(C)c1/C=C/C(=O)OCC(=O)NC1CCS(=O)(=O)C1 (centres undefined) | -6.3%
CCN1C(=O)/C(=C/C=C2\C=CN(CC)c3ccccc32)SC1=S | 64.1% (active)
CC(NC(=O)Cc1ccccc1[N+](=O)[O-])c1ccccc1 (centres undefined) | 7.4%
CCOC(=O)C(C(=O)OCC)c1cc(Br)c2noc3c2c1C(=O)c1ccccc1-3 | 52.1% (active)
CC(CCc1ccccc1)NC(=O)CN1CCN(c2ccccc2)CC1 (centres undefined) | 8.2%
CCCOc1ccc(C(=O)c2nc3c(n2O)CCCC3)cc1 | -4.1%
Cc1ccc(N2C(N)=C(C#N)C(c3cccnc3)C3=C2CCCC3=O)cc1 (centres undefined) | 47.7%
COc1cc(Br)cc(C=Nc2cccc(C(F)(F)F)c2)c1O | 15.9%
COc1cc(/C=C(\C#N)c2nc3ccccc3n2C)cc(OC)c1O | 57% (active)
O=[N+]([O-])c1ccccc1/C=N/n1c(-c2cccnc2)n[nH]c1=S | 3.5%

Structure (SMILES) | inhibition
COc1ccc(NC(=S)NCC2CCN(c3ccc(OC)cc3)C2)cc1 (centres undefined) | 55.3% (active)
COc1ccc(N2CCN(c3nc4ccccn4c(=O)c3C=O)CC2)cc1 | 42.4%
CCCCC1(Cc2ccc(OC)c([N+](=O)[O-])c2)C(=O)N(c2ccccc2)N(c2ccccc2)C1=O | 11%
O=C(CCCCn1c(=O)c2ccccc2n(CC(=O)Nc2cccc(F)c2)c1=O)NCc1ccco1 | 9.4%
COC(=O)CCSc1cc(NCCOC(C)=O)c([N+](=O)[O-])c2nonc12 | 43.1%
CNc1nc(C)c(C(=O)OCC(=O)OC)s1 | -0.1%
O=C(O)C1=C[C@@H](c2ccc3c(c2)OCO3)C[C@@H](OCCCCO)O1 | 4%
COc1ccc2cc(/C=N/NC(=O)CN(c3ccccc3)S(=O)(=O)c3ccccc3)c(Cl)nc2c1 | 5.6%
CCOC(=O)C1=C(CSc2nccn2C)NC(=O)NC1c1cc(C)ccc1C (centres undefined) | -2%
O=[N+]([O-])c1ccc(Oc2ccc(F)cc2)c2ccncc12 | 17.6%
CCc1cc(C(=O)Cc2cnn(-c3ccccc3)c2)c(O)cc1O | 15.5%
CCN1CCN(C(=O)c2ccccc2NS(=O)(=O)c2ccc(Cl)cc2)CC1 | -3.6%
CC(SC1CCCC1)C(=O)Nc1ccnn1C(C)C (centres undefined) | -2.4%
C#Cc1ccc([C@@H]2C=C(C(=O)O)O[C@H](OCc3ccc(CO)cc3)C2)cc1 | 0.7%
Nc1cc(Cl)ccc1Oc1ccccc1 | -2.5%
O=c1oc(-c2ccccc2NS(=O)(=O)c2ccccc2)nc2ccccc12 | -2.5%
O=C1c2ccccc2-c2nccnc21 | 6.6%
Cc1ccc(NCC(=O)N=Nc2c(O)n(C)c3ccccc23)cc1 | -2.1%
CCOc1cc(NC(=S)NCC2CCCO2)c(OCC)cc1NC(=O)c1ccccc1 (centres undefined) | 17.7%
Cc1cc(C)nc(/N=C2\NC(=O)CC(C(=O)O)N2c2ccc(F)c(Cl)c2)n1 (centres undefined) | -5.5%
C=CCSc1nc(-c2ccc3c(c2)OCO3)cc(C(F)(F)F)c1C#N | 11.5%
CCOC(=O)N1CCN(C(=O)c2ccc(CN(c3ccccc3)S(C)(=O)=O)cc2)CC1 | -4.3%
O=C1C(c2ccncc2)=C(O)c2ccccc21 | -4.7%
CCOC(=O)CCC(NC(=O)CCCCCCCCC(=O)NC(CCC(=O)OCC)C(=O)OCC)C(=O)OCC (centres undefined) | 6.1%
CCOc1cc(NC(=S)Nc2cccc(OC)c2)c(OCC)cc1NC(=O)C(C)C | 45.4%

Structure (SMILES) | inhibition
Oc1ccccc1N=Cc1sc2ccccc2c1Cl | 56.6% (active)
Cc1cc(NC(=O)c2cc(-c3ccco3)on2)n(-c2ccccc2)n1 | 26.3%
CC(C)N(C(=O)CSc1nnc(CNc2ccc(F)cc2)o1)C(C)C | 17%
Cc1nnc(C)c2c(C)n(-c3ccccc3N)c(C)c12 | 56.3% (active)
Cc1ccc(Cl)cc1N1CCN(C(=O)CCC(=O)O)CC1 | -5.1%
CC1CCCCC1NC(=O)CO/N=C/c1ccccc1OC(F)F (centres undefined) | 5.8%
COc1ccc(/C=N/NC(=O)c2cc(C)n(-c3ccccc3)c2C)cc1OC | 9.5%
CCOC(=O)c1ccc(CC(=O)c2ccc(O)cc2O)o1 | -31.2%
COc1ccc(/C=C2\CC/C(=C\c3ccc(OC)c(OC)c3)C2=O)cc1OC | 20.6%
Cc1cccnc1NCc1ccc(O)c2ncccc12 | 63.6% (active)
CCn1c(SCC(=O)N/N=C/C=C/c2ccco2)nnc1-c1ccccc1 | -8.3%
Cc1ccc(C)c(NC(=O)CCC(=O)NNC(=O)C(c2ccccc2)c2ccccc2)c1 | -16.3%
COc1ccc(-c2nc(N3CCCC3)[nH]c(=O)c2C#N)cc1 | -5.5%
COc1ccc2c(c1)CC/C2=N\OC(=O)c1cccc(C)c1 | 2.5%
O=C(/C=C/c1ccc(Cl)cc1Cl)N1CCc2ccccc21 | -2.2%
Cc1cc(C)c2cccc(N)c2n1 | 64% (active)
COc1ccc(N2CCN(CC(=O)NC(=O)NC(C)(C)C)CC2)cc1 | 12.2%
C=CCNC(=S)Nc1cccc(NC(=S)NCC=C)c1 | 5.5%
COc1ccc(N2C(=O)CC(n3c(CCCCO)nc4ccccc43)C2=O)cc1 (centres undefined) | -9.5%
CC(C)(C)C(=O)Nc1nnc(CC(=O)NCc2ccccc2)s1 | 13.1%
CCN(CC)c1nc(N)c2c(N)nc3c(c2c1C#N)CC(c1ccccc1)O3 (centres undefined) | 31.2%
CC(C)(C)c1ccc2c(c1)N(CC(=O)O)C(=O)CO2 | -8.3%
N#CC1=C(N)C(C#N)(C#N)C(c2cccnc2)C2CCCC=C12 (centres undefined) | 50.3% (active)
O=C(CCc1ccccc1)NNC(=O)C1CCCCC1 | -4.6%
COc1ccc(CNC(=O)CSc2nnc3c(Cl)cc(C(F)(F)F)cn23)cc1OC | 12.9%

Structure (SMILES) | inhibition
CCn1c(=O)cc(SCC(=O)N2CCN(C)CC2)c2ccccc21 | -10.8%
COc1ccc(CCNC(=O)CS(=O)(=O)c2cn(CC(=O)N3CCCC3)c3ccccc23)cc1OC | 46.9%
Cc1cc2nccc(-c3ccccn3)n2n1 | -0.9%
O=C(N/N=C\c1ccc(-c2ccc([N+](=O)[O-])cc2)o1)C1COc2ccccc2O1 (centres undefined) | -8.4%
Cc1ccccc1Nc1ncnc(N)n1 | -3.4%
O=C(COC(=O)CCOc1ccccc1)Nc1ccc(Cl)cn1 | 9.2%
CCCCNC(=S)N(C)/N=C/c1c(C)[nH]c2ccccc12 | 9.5%
Cc1nc2ccc(Nc3nc4cc(S(=O)(=O)N5CCOCC5)ccc4o3)cc2s1 | 61.9% (active)
Fc1ccc(Nc2cccc3nccnc23)cc1 | 26.2%
CCOc1ccc(NC(=O)CSc2n[nH]c(=O)n2-c2ccccc2)cc1 | 6.5%
CCCCNC(=O)c1onc(CSc2cc(C)cc(C)c2)c1C(=O)O | -4%
COc1ccc(OCC(=O)NC(CC(=O)O)c2ccc(OC)c(OC)c2)cc1 (centres undefined) | -11.4%
Oc1ccc(Br)cc1C=Nc1ccc2[nH]ncc2c1 | 55.4% (active)
Cc1nn(C)c(C)c1N=Cc1c(O)ccc2ccccc12 | 50.3% (active)
CCOC(=O)Cc1csc(SCC(=O)NC(C)C23CC4CC(CC(C4)C2)C3)n1 (centres undefined) | 51% (active)
CCN1C(=O)c2cccc3c(NC(=O)c4ccccc4)ccc1c23 | 27.7%
CCOc1c(Cl)cc(CNc2ccc(S(N)(=O)=O)cc2)cc1OC | -2%
COCc1c(C(=O)N/N=C(/C)c2ccccc2)nnn1-c1nonc1N | 6.3%
CCN1C(=O)c2cccc3c(NC(=O)C(C)(C)C)ccc1c23 | 11.8%
CCOc1ccc(-c2csc(N)c2C(=O)OC)cc1 | 19.4%
O=C(CSc1nnc(C2CC2)n1Cc1ccccc1)N1CCN(S(=O)(=O)c2ccccc2)CC1 | -3.7%
COc1cc(OC)nc(Oc2ccccc2C(=O)Oc2cccc(C)c2)n1 | 7%
CCN(CC)c1ccc(/C=N/N2CCOCC2)cc1 | 14.3%
CCOC(=O)C1(Cc2cccc(F)c2)CCN(C(=O)C2CCCO2)CC1 (centres undefined) | -13.3%
